{
  "source": "PubChem BioAssay AID720540",
  "about": "(National Center for Advancing Translational Sciences (NCATS), 2013)",
  "note": "In all, about 1,300 compounds went through this assay and about 460 (35%) were called active. Not shown: some 39% with an inconclusive outcome. The list shows a part of the results. A number with no mark means an inactive call. The call rests on the fitted dose curve; in most records, active means well fitted inhibition curve with a large enough effect; inconclusive means small, poorly fitted or top-dose-only effect; inactive means flat fitted curve, though single readings scatter. Potency means the concentration at half of the fitted maximal effect.",
  "data": [
    {"biological_target": "Protein phosphatase EYA2 (Homo sapiens) (UniProt O00167)", "sequence (O00167 whole entry, looked up)": "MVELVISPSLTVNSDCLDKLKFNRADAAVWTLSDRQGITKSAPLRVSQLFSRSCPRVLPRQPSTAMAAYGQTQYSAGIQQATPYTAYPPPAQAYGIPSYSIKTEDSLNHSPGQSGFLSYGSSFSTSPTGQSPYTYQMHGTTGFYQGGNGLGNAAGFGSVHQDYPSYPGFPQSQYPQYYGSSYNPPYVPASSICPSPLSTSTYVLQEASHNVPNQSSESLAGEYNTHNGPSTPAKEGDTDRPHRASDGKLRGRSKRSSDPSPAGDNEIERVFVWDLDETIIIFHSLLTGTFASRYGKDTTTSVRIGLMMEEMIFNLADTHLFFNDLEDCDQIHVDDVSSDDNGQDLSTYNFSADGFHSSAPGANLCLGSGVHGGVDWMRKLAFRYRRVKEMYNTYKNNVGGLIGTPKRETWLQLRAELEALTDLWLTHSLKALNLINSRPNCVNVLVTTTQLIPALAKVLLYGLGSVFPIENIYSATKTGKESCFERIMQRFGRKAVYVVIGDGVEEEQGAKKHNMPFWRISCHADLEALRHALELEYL", "experiment": "qHTS for Inhibitors of the Phosphatase Activity of Eya2: Confirmatory Assay for Cherry-picked Compounds; further: nearly all actives have a fitted effect of over 65% in size;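 on activity change, negative = inhibition: 0% = DMSO wells and -100% = EGTA control giving full inhibition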", "details": "purified EYA2 phosphatase activity, qHTS confirmation; series mostly up to 46.1 µM; activity change, negative = inhibition: at the top concentration", "in_short": "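Eya2 (0.2 uM working solution) preincubated 10 min at room temperature with compound in pH 7.5 HEPES buffer with MgCl2, BSA, DTT. OMFP added (50 uM working solution), 10 min more; fluorescence 485/525 nm, normalized to EGTA and DMSO.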", "units": {"activity change, negative = inhibition": "%"}, "values": [
      {"molecule": "COc1cc(NC(=O)c2ccc(S(=O)(=O)N(C)c3ccccc3)cc2)cc(OC)c1", "activity change, negative = inhibition": -25},
      {"molecule": "Cc1ccc(CNC(=O)c2ccc(-n3cccc3)cc2)cc1", "activity change, negative = inhibition": -19.7},
      {"molecule": "CC(C)CCNC(=O)c1onc(CSc2ccncc2)c1C(=O)NCCC(C)C", "activity change, negative = inhibition": -9.87},
      {"molecule": "Cn1c(-c2cc(Cl)ccc2O)nc2c1c(=O)[nH]c(=O)n2Cc1ccccc1", "activity change, negative = inhibition": -7.95},
      {"molecule": "CCOc1ccc(S(=O)(=O)N2CCN(C)CC2)cc1NC(=O)c1ccccc1F", "Potency": "8.49 µM (active)"},
      {"molecule": "Cc1cc(C)c(NC(=O)CSc2ccc(-c3ccccn3)nn2)c(C)c1", "Potency": "6.75 µM (active)"},
      {"molecule": "CCCc1nc(N2CCN(C)CC2)c2sc(=S)n(-c3ccccc3)c2n1", "activity change, negative = inhibition": -21.6},
      {"molecule": "Cn1c(=O)c2cc(S(=O)(=O)Nc3cccc(F)c3)ccc2n(C)c1=O", "activity change, negative = inhibition": -21.5},
      {"molecule": "CC(=O)Nc1ccc(NC(=O)COc2ncnc3ccccc23)cc1", "activity change, negative = inhibition": -5.31},
      {"molecule": "Cn1nc(C(=O)Nc2nc3ccccc3[nH]2)c2ccccc2c1=O", "Potency": "16.9 µM (active)"},
      {"molecule": "O=C(O)c1ccc(CSc2nc3ccccc3c(=O)n2-c2ccccc2)cc1", "activity change, negative = inhibition": -26.9},
      {"molecule": "COc1ccccc1/C=C/C(=O)Oc1cccc2cccnc12", "Potency": "9.53 µM (active)"},
      {"molecule": "CC(C)Cc1nc2oc3c(=O)[nH]cnc3c2c2c1CCC2", "Potency": "19 µM (active)"},
      {"molecule": "Fc1ccc(-c2ccc(CNCc3ccccn3)o2)cc1", "Potency": "19 µM (active)"},
      {"molecule": "Cc1ccc(NC(=O)c2[nH]cnc2C(=O)NN)cc1", "Potency": "15.1 µM (active)"},
      {"molecule": "N#Cc1ccc(C(=O)N2CCC3CC2c2cc(-c4ccccc4)ccc23)cc1", "note": "(stereo not drawn)", "activity change, negative = inhibition": -24.4},
      {"molecule": "Clc1ccc(-n2nnnc2-c2cnc3ccccc3c2-c2ccccc2)cc1", "activity change, negative = inhibition": -27.9},
      {"molecule": "CN(C)c1ccc2c(c1)C(=NO)c1ccccc1-2", "Potency": "9.53 µM (active)"},
      {"molecule": "CCN(CC)c1ccc(/C=C2\\CCC(/C=C(\\C#N)C(=O)Nc3ccccc3F)=C2N2CCOCC2)cc1", "Potency": "3.01 µM (active)"},
      {"molecule": "CCCCC(=O)NC(c1ccco1)c1cc(Cl)c2cccnc2c1O", "note": "(stereo not drawn)", "Potency": "3.38 µM (active)"},
      {"molecule": "COC(=O)c1ccc(C23CC4(C2)[C@H](CN(CC2CCCCC2)[C@@H]4c2ccccc2)C3c2ccc(Cl)nc2)cc1", "note": "(stereo partly drawn)", "activity change, negative = inhibition": -20.7},
      {"molecule": "CC1C(c2ccccc2)=Nn2c(=O)n(-c3ccccc3)c(=O)n21", "note": "(stereo not drawn)", "activity change, negative = inhibition": -2.7},
      {"molecule": "COc1ccc(/C=C(/C#N)C(=O)Nc2ccc(O)cc2)cc1C(=O)O", "Potency": "9.53 µM (active)"},
      {"molecule": "Cc1cc(C(=O)O)ccc1-n1c(C)cc(C=C2C(=O)c3ccccc3C2=O)c1C", "activity change, negative = inhibition": -8.67},
      {"molecule": "COc1cc(NS(=O)(=O)c2ccc(N/C=C\\C(=O)c3ccc(OC)c(OC)c3)cc2)nc(OC)n1", "Potency": "9.53 µM (active)"},
      {"molecule": "COc1cc(C(=O)Nc2scc(-c3ccc(Br)cc3)c2C(=O)O)cc(OC)c1OC", "Potency": "19 µM (active)"},
      {"molecule": "O=C(CCS(=O)(=O)c1ccc(F)cc1)Nc1nc(-c2ccccn2)cs1", "Potency": "13.5 µM (active)"},
      {"molecule": "O=S(=O)(NCCSCc1ccc(Cl)c(Cl)c1)c1ccc2c(c1)OCCO2", "activity change, negative = inhibition": -18.2},
      {"molecule": "CCOC(=O)c1c(C)oc2c1c(C=NCc1ccccn1)c(O)c1ccccc12", "Potency": "15.1 µM (active)"},
      {"molecule": "CCOC(=O)c1sc(NC(=O)CSc2nc(O)c(Cc3ccccc3)c(=O)[nH]2)nc1C", "Potency": "19 µM (active)"},
      {"molecule": "CN(C)c1ccc(/C=C2\\C=Cc3ccccc32)cc1N", "Potency": "15.1 µM (active)"},
      {"molecule": "CCOc1ccc(/C=C2\\SC(=S)N(CCC(=O)Nc3ccc(C(=O)O)cc3)C2=O)cc1", "Potency": "19 µM (active)"},
      {"molecule": "CC(=O)Nc1ccc(S(=O)(=O)Nc2cccc3cccnc23)cc1", "Potency": "4.78 µM (active)"},
      {"molecule": "Cc1ccc(NC(=O)c2cc(=O)c3ccccc3o2)cc1S(=O)(=O)N1CCCCC1", "Potency": "12 µM (active)"},
      {"molecule": "COc1ccc(NC(=O)c2ccc(CN3CCc4ccccc4C3)cc2)c(OC)c1", "activity change, negative = inhibition": -24.9},
      {"molecule": "N#C/C(=C\\c1ccc(-c2ccc(C(=O)O)cc2)o1)C(=O)Nc1ccc(F)cc1", "Potency": "16.9 µM (active)"},
      {"molecule": "Cc1cc2oc(C(=O)N3CCN(Cc4ccccc4)CC3)c(C)c2cc1C", "activity change, negative = inhibition": -28.7},
      {"molecule": "O=C(Oc1ccc2c(c1)OCC2=O)c1ccccc1", "Potency": "4.78 µM (active)"},
      {"molecule": "COc1cc(OC)c(OC)cc1/C=C1\\C=Cc2ccccc21", "Potency": "8.49 µM (active)"},
      {"molecule": "COc1cccc(OC)c1C(=O)OCC(=O)NCC1CCCCC1", "activity change, negative = inhibition": -9.42},
      {"molecule": "O=C(CSc1ccc(-c2ccccn2)nn1)N1CCCC1", "Potency": "12 µM (active)"},
      {"molecule": "Cc1cnc2ccc(I)cc2c1/C=C/c1ccc(N(C)C)cc1", "Potency": "7.57 µM (active)"},
      {"molecule": "CSc1ccc(CNc2ncc(-c3cccc([N+](=O)[O-])c3)n2C)cc1", "Potency": "19 µM (active)"},
      {"molecule": "COCc1cc(O)c(O)c(O)c1-c1c(COC)cc(O)c(O)c1O", "activity change, negative = inhibition": -12.3},
      {"molecule": "C/C(N)=C(/C#N)C(=O)CSc1nnc(Nc2cccc(C)c2)s1", "activity change, negative = inhibition": -14.6},
      {"molecule": "COc1ccc(-c2cc(C3CCNCC3)[nH]n2)cc1", "activity change, negative = inhibition": -8.52},
      {"molecule": "C#Cc1cccc(NC(=O)CSc2nnc(-c3ccc(C(F)(F)F)cn3)o2)c1", "Potency": "15.1 µM (active)"},
      {"molecule": "O=C(Nc1ccc2nc(-c3ccco3)c(-c3ccco3)nc2c1)N1CCCC1", "Potency": "7.57 µM (active)"},
      {"molecule": "COc1ccc(-c2ccc(SCc3cccnc3)nn2)cc1OC", "Potency": "16.9 µM (active)"},
      {"molecule": "CC1=CC(=O)Nc2ncccc2O1", "Potency": "19 µM (active)"},
      {"molecule": "COc1ccc(Cc2nc3c4c(ncn3n2)Oc2ccc3ccccc3c2C4c2ccc(OC)c(OC)c2)cc1", "note": "(stereo not drawn)", "activity change, negative = inhibition": -18.2},
      {"molecule": "CCN(CC)c1ccc(NC(=O)COC(=O)CSc2ccc(Br)cc2C)cc1", "Potency": "12 µM (active)"},
      {"molecule": "CCOc1ccc(Br)cc1S(=O)(=O)NC1CC(C)(C)NC(C)(C)C1", "activity change, negative = inhibition": -5.16},
      {"molecule": "O=C(Oc1ccc(C(=S)N2CCOCC2)cc1Br)c1ccccc1F", "Potency": "16.9 µM (active)"},
      {"molecule": "CC1=CC(C)(C)Nc2ccc(OC(=O)CN3C(=O)c4ccccc4C3=O)cc21", "activity change, negative = inhibition": -11.5},
      {"molecule": "COc1ccc(C(NC(C)=O)c2ccc3cccnc3c2O)cc1OC", "note": "(stereo not drawn)", "Potency": "1.69 µM (active)"},
      {"molecule": "O=C1/C(=C/c2ccco2)SC(=S)N1c1cccnc1", "Potency": "12 µM (active)"},
      {"molecule": "Cc1ccc(C(=O)N/C(=C\\c2ccco2)C(=O)NCCCn2ccnc2)cc1", "Potency": "4.26 µM (active)"},
      {"molecule": "O=C(Cc1cccs1)Nc1ccc2c(c1)C(=O)OC2", "activity change, negative = inhibition": -9.15},
      {"molecule": "CC1CCN(C2=C(NS(=O)(=O)c3ccc(Br)cc3)C(=O)c3ccccc3C2=O)CC1", "Potency": "3.79 µM (active)"},
      {"molecule": "Cn1c(N)c(C(=O)CSc2nnc(NC3CCCCC3)s2)c(=O)n(C)c1=O", "activity change, negative = inhibition": -28.7},
      {"molecule": "O=C(O)C1=NN(c2cc(Cl)c(S(=O)(=O)O)cc2Cl)C(=O)C1", "Potency": "8.49 µM (active)"},
      {"molecule": "COc1ccc(C(=O)Nc2cc(OC)c(NC(=O)Nc3ccccc3)cc2OC)cc1", "activity change, negative = inhibition": -25.1},
      {"molecule": "COc1ccc(Oc2nc(-c3ccccn3)ncc2OC)cc1", "Potency": "19 µM (active)"},
      {"molecule": "Cc1nn2c(c1-c1ccccc1)NC1=C(C(=O)CCC1)C2c1ccccc1", "note": "(stereo not drawn)", "activity change, negative = inhibition": -15.1},
      {"molecule": "CCn1ccnc1CNCc1cn(-c2cc(C)ccc2C)nc1-c1ccccc1", "Potency": "15.1 µM (active)"},
      {"molecule": "CNc1cccc2c1C(=O)c1ccccc1C2=O", "Potency": "1.69 µM (active)"},
      {"molecule": "O=C(CNC(=O)c1cccs1)OCC(=O)c1ccc(Cl)cc1", "activity change, negative = inhibition": -2.28}
    ]}
  ]
}
